In all, about 6,200 compounds went through this assay and about 2,900 (47%) were called active. Cut-off read from the data, not from the text of the source: active = inhibition above about 50%; inactive = the rest. So high a share suggests a set chosen from earlier hits. The list shows a part of the results.
Assay: Mycobacterium tuberculosis growth inhibition, primary screen (AID 1259343)
Conditions: inhibition: at 10 µM, active compounds read high; outcome: 10 uM

Structure (SMILES) | inhibition
CC(C)Cc1cc(C(=O)N2CCOC(CCCc3ccccc3)C2)n[nH]1 (stereo not drawn) | 54.1% (active)
O=C(NCC(O)COc1ccc(C(F)(F)F)cc1)c1ccccc1Cl (stereo not drawn) | 22.8% (inactive)
CCOc1ccc(Br)cc1S(=O)(=O)Oc1cccc2c1OC(C)(C)C2 | 23.4% (inactive)
Cc1noc(C)c1C(=O)Nc1nc2cc(C(C)(C)C)ccc2o1 | 100% (active)
O=C(COn1nnc2ccc(C(F)(F)F)cc21)NC12CC3CC(CC(C3)C1)C2 | 21.7% (inactive)
Cc1cc(=O)[nH]c(-n2nc(C3CC3)cc2NC(=O)c2ccccc2)n1 | 100% (active)
Cn1cc(Br)cc1C(=O)Nc1cc2c(cc1Cl)OCO2 | 88.7% (active)
N/C(=N/O)c1cncc(OCC(F)(F)F)n1 | 92% (active)
CC1CCN(S(=O)(=O)N2CCCC(c3cc4ccccc4[nH]3)C2)CC1 (stereo not drawn) | 73.2% (active)
Cc1csc2nc(O)c(C(=O)NCCc3ccccc3)c(=O)n12 | 82.8% (active)
O=C(C=Cc1ccc(Br)o1)NC1CCCCCC1 | 89.5% (active)
N#Cc1ccc(CSc2ncccn2)cc1 | -28.1% (inactive)
CC1SC(=S)NN1c1ccccc1 (stereo not drawn) | 92.6% (active)
CN(Cc1cccc(Cn2cccn2)c1)Cc1cc(-c2ccccc2)no1 | 61.2% (active)
CCC1c2ccsc2CCN1CC(=O)Nc1ccccc1C#N (stereo not drawn) | 39.9% (inactive)
FC(F)Oc1ccc(-c2n[nH]c(=S)n2N=Cc2ccc3c(c2)OCCO3)cc1 | 85.8% (active)
Cn1c(=O)c([N+](=O)[O-])c(N2CCN(CCOc3ccc(Cl)cc3)CC2)c2ccccc21 | 38.3% (inactive)
CCCOc1ccc(Cn2c(=O)oc3ccc(C)cc32)cc1 | 67.2% (active)
O=C(Nc1nc(-c2ccc(Cl)cc2)cs1)C1CC(=O)N(C2CC2)C1 (stereo not drawn) | 21.7% (inactive)
CN(C)c1ccc(Nc2nc3ccccc3n3nnnc23)cc1 | 11.8% (inactive)
CCC/C=C/c1ccc(NC(C)=O)nc1 | 92.5% (active)
O=c1cc(CSc2ccc(Cl)cc2)nc2nc[nH]n12 | 30% (inactive)
CCc1c(C)nc(-n2nc(C)cc2NC(=O)C(CC)c2ccccc2)[nH]c1=O (stereo not drawn) | 12.6% (inactive)
Cc1ccc(-n2ncc3c(C)nn(Cc4ccccc4F)c(=O)c32)c(C)c1 | 37.1% (inactive)
COCCNC(=O)c1cc(-c2ccc(Cl)cc2)on1 | 60% (active)
CC1CC1C(=O)Nc1ccccc1N1CCc2ccccc2C1 (stereo not drawn) | 81.4% (active)

Structure (SMILES) | inhibition
O=C1CCC(C(=O)N(Cc2ccc(F)cc2)c2nc(-c3ccccc3)cs2)=NN1 | 64.5% (active)
CCc1cc2c(SCC(=O)C(C)(C)C)ncnc2s1 | -53% (inactive)
O=C(Nc1ccc(C(F)(F)F)cc1Cl)c1cc([N+](=O)[O-])[nH]n1 | 102% (active)
CCC(C(=O)c1ccc2ncccc2c1)c1ccccc1 (stereo not drawn) | 58.2% (active)
Cc1ccc(NC2OC(CO)C(O)C(O)C2O)cc1Br (stereo not drawn) | 84.8% (active)
CC1(C)CC(=O)CC(=NNC(=S)NC2CCCCC2)C1 | 34.4% (inactive)
O=C1C(c2ccccc2)C=Nc2c(-c3ccccc3)cnn21 (stereo not drawn) | -23.2% (inactive)
O=C(NCCc1ccc(C(F)(F)F)cc1)C1=COCCO1 | 28.4% (inactive)
N#CC(C(=O)CC1CCCC1)c1nc(N)nc(Nc2ccccc2)n1 (stereo not drawn) | 1.29% (inactive)
Cc1nc(Cl)sc1S(=O)(=O)NCC(C)c1ccccc1 (stereo not drawn) | 24.9% (inactive)
Cc1cc(=O)[nH]c(-n2nc(C)cc2NC(=O)COc2ccc(F)cc2)n1 | 99.8% (active)
O=C(Nc1nc(CN2CCCCC2)cs1)c1cc(F)cc(F)c1 | -30.9% (inactive)
COCC(C)NC(=O)c1cccc(Oc2cccc(C(F)(F)F)c2)c1 (stereo not drawn) | 38.2% (inactive)
Cc1cccc(N/C=c2\c(C)c(C#N)c3nc4ccccc4n3c2=O)c1 | -34.9% (inactive)
COCC(=O)Nc1ccc(Oc2cccc(C)c2)cc1 | 76.6% (active)
CN(C)c1ccc(CNC(=O)c2ccc3c(c2)CCCC3)cc1 | -5.89% (inactive)
COC(=O)c1cc(-c2cc3ccccc3o2)on1 | 99.1% (active)
CCCCc1oc2ccccc2c1C(=O)c1cc(I)c(OCCN(CC)CC)c(I)c1 | 77% (active)
O=C(Cn1nnnc1-c1ccc(Br)cc1)c1ccccc1 | 89.4% (active)
CC(C)c1nc(CN(C)Cc2ccc3ccccc3n2)cs1 | 2.62% (inactive)
O=C(Nc1nccn1CC1CC1)c1cc(F)c(Cl)cc1Cl | 94.8% (active)
COc1cccc(-c2nnn(CCOc3ccccc3F)n2)c1 | 77.6% (active)
N#CC(=Cc1ccsc1)c1nc2ccccc2s1 | 11.6% (inactive)
CC(C)c1ccc(-c2nnn(CC(=O)NC(C)(C)C)n2)cc1 | 4.54% (inactive)
O=C(NCc1ccc(Cl)s1)c1ccc(Br)o1 | -14.3% (inactive)
CCc1ccc(NC(=O)c2ccc(CN3CCCC3=O)cc2)cc1 | 73.2% (active)

Structure (SMILES) | inhibition
CC(NC(=O)C=Cc1cccs1)C1CC2CCC1C2 (stereo not drawn) | 36.7% (inactive)
OC1(c2cccs2)C[N+]2=C(SCC2)N1c1ccccc1 (stereo not drawn) | -3.48% (inactive)
Cc1ccccc1OCC(=O)N1CCN(c2ncnc3c2nnn3-c2cccc(F)c2)CC1 | 67.9% (active)
Cc1ccc(S(=O)(=O)N(C)CCOc2ccccc2C)s1 | 55.1% (active)
CCN1CCc2nc3ccccc3c(C(=O)NCc3ccc(OC)cc3)c2C1 | -11% (inactive)
O=C1CCc2c(OCc3ncc(-c4cccc(Cl)c4)o3)cccc21 | 39.9% (inactive)
Fc1ccc(CSc2ncnc3c2nnn3Cc2ccccc2F)cc1 | -32.2% (inactive)
CC1=NN(c2ccc(Cl)cc2)C(=O)C12Cc1ccccc1N1CCCCC12 (stereo not drawn) | 19.5% (inactive)
Cc1cc(=O)[nH]c(-n2nc(C3CC3)cc2NC(=O)c2ccc(C(F)(F)F)cc2)n1 | 99.9% (active)
NC(=S)NN=Cc1ccc(-c2nc3ccccc3s2)o1 | 67.3% (active)
Cc1cc(OCC(O)CN(Cc2ccccc2)C(C)(C)C)ccc1[N+](=O)[O-] (stereo not drawn) | 0.53% (inactive)
c1cc2c(s1)CCN(Cc1nc(-c3ccc4c(c3)OCO4)no1)C2 | 22.1% (inactive)
OCCn1c(CSc2nc3ccccc3o2)nc2ccc(Cl)cc21 | -42.1% (inactive)
Cc1ncsc1CCOC(=O)CC12CC3CC(CC(C3)C1)C2 | 103% (active)
Cc1cc(=O)[nH]c(-n2nc(C3CC3)cc2NC(=O)c2cccc3ccccc23)n1 | 99.8% (active)
Cc1nnc2sc(-c3ccccc3NC(=S)NC(=O)c3cc4ccccc4o3)nn12 | 57.4% (active)
CCOC(=O)CCCNC(=O)CSc1n[nH]c(-c2ccc(Br)cc2)n1 | 74.5% (active)
O=C1CNC(=S)N1c1ccc(Cl)cc1 | -2.04% (inactive)
Cc1cc(Cl)ccc1OC(C)c1nnc(SCCC2CCCCC2)o1 (stereo not drawn) | 10.5% (inactive)
COC(=O)c1ccc(Cn2ncc(Cl)c(Cl)c2=O)o1 | 75.5% (active)
CCc1cc2c(N3CCCCC3)ncnc2s1 | 46.7% (inactive)
Cc1cc(=O)[nH]c(-n2nc(C3CC3)cc2NC(=O)c2ccccc2C(F)(F)F)n1 | 99.9% (active)
CCOc1ccccc1NC(=O)Nc1ccc(Nc2cc(OC(C)C)nc(C)n2)cc1 | 14.6% (inactive)
NC(Cc1ccccc1)c1csc(Nc2cc(Oc3ccccc3)ncn2)n1 (stereo not drawn) | inactive
Cc1cccc2c(=O)[nH]c(Cn3nnn(-c4cccs4)c3=O)nc12 | -0.78% (inactive)
O=S(=O)(Nc1ccc(Br)c(C(F)(F)F)c1)c1ccc(F)cc1 | 81.1% (active)

Structure (SMILES) | inhibition
O=C(c1ccc(F)c(F)c1F)N1CCC(Cc2ccc(-n3cccc3)cc2)CC1 | 56.5% (active)
O=c1oc2c(-c3ccc(Br)cc3)cc(O)cc2s1 | 48.6% (inactive)
Fc1ccccc1Cn1nnc(-c2ccc(Br)cc2)n1 | 94.7% (active)
Fc1ccc(-c2nnc(-c3ccc4c(c3)OCO4)o2)cc1 | 70.5% (active)
Cc1nc(SCc2ccc(C(=O)O)cc2)nc(N2CCN(C/C=C/c3ccccc3)CC2)c1C | 5.19% (inactive)
O=C(Cc1cccc(Cl)c1)N1CCOC(COCc2ccccc2F)C1 (stereo not drawn) | 30.4% (inactive)
O=C(Oc1ccccc1C(=O)O)c1ccccc1O | inactive
Cc1nc(SCC(=O)c2cccs2)c2c3c(sc2n1)CCCC3 | -1.14% (inactive)
Cc1cc(NC(=O)C(C)C)n(-c2nc(C)c(C)c(=O)[nH]2)n1 | -18.6% (inactive)
N=c1oc2c([N+](=O)[O-])cc(N3CCCCC3)cc2cc1-c1nc2ccccc2s1 | 5.54% (inactive)
CC1(C)C2CC=C(C=NNC(=O)NC3CCCCC3)C1C2 (stereo not drawn) | -4.24% (inactive)
O=C(Cc1c[nH]c2cccc(Br)c12)OCC1CC1 | -40.3% (inactive)
COc1ccc(N(C)S(=O)(=O)c2ccc(OC)c(N3CCN(C(=O)C4CCC4)CC3)c2)cc1 | -12.6% (inactive)
CSc1nnc(COc2ccccc2Cl)n1C1CC1 | 1.97% (inactive)
COc1ccc(CC2CCN(C(=O)Nc3cccc(F)c3)CC2)cc1 | 74.8% (active)
CCCc1cc(=O)[nH]c(-n2nc(C)cc2NC(=O)c2ccc(OCC)cc2)n1 | 100% (active)
Cc1cc(C)cc(NC(=O)c2c[nH]c3c(c(C)nn3-c3ccccc3)c2=O)c1 | 45.9% (inactive)
CC1CCCCC1Nc1ccc2nnc(C(F)(F)F)n2n1 (stereo not drawn) | 22.4% (inactive)
CSc1ccc(-c2csc(N)n2)cc1 | 8.66% (inactive)
CCc1cn[nH]c1C1CCN(c2noc(-c3ccccc3)n2)CC1 | 20.9% (inactive)
CSc1cccc(NC(=O)c2cc(=O)c(OCc3ccc(F)cc3)c[nH]2)c1 | 85.5% (active)
O=C(O)c1cnc(/C=C/c2cccc(C(F)(F)F)c2)s1 | -17.4% (inactive)
COC(=O)C(C)Sc1ncnc2sc(C)c(C)c12 (stereo not drawn) | -21% (inactive)
Clc1cccc(Nc2nc3nonc3n3nnnc23)c1 | 54.3% (active)
CCNC(=S)Nc1ccc(NC(=S)NCC)cc1 | 63.7% (active)
